The values below come from ChEMBL document CHEMBL3988442, “University of Dundee, Small-Polar-MMV Screening Library” (2021).

About 900 (1.7%) of roughly 53,000 compounds showed an effect of 50% or more. The entries come from a sample that favours strong results as a whole.

This assay concerns Mycobacterium tuberculosis. Nature of the assay: Cornell - Phenotypic assay to identify agents that inhibit growth of Mycobacterium tuberculosis. Type of assay: functional. More on the design: scale not given: direction of the effect not stated beside the values. To be noted: 10 mM as filed; unlikely as a test dose.
`Cc1nc(N2CCOCC2)nc2c1CCN(C(=O)C1CCCCC1)CC2`: the “Percent Effect” value is reported as 34.6%.
For the compound `COc1ccccc1N1CCC(CNCc2cccc(O)c2)C1` (centres undefined), the “Percent Effect” value is given as 38.06%.
As for `O=S(=O)(NCCCn1cncn1)c1ccc2c(c1)OCCO2`, the “Percent Effect” value was determined as -20.65%.
The result for `Cn1ccnc1-c1ccc(NCC2COc3ccccc3O2)nn1` (centres undefined) reads 75.27%.
Consider `CN(Cc1cc2cc(F)ccc2[nH]1)c1cc(C2CCCNC2)ncn1` (centres undefined), for which the “Percent Effect” value is 13.11%.
As for `Cc1cccc(CN2CCN(C(=O)c3cc(C4CC4)[nH]n3)CC2)c1`, the “Percent Effect” value amounted to 63.11%.
As for `O=C(c1cnn2c(-c3ccco3)ccnc12)N1CCCCCC1`, the “Percent Effect” value is reported as 38.47%.
The result for `Cn1cc(Br)c(C(=O)NCCn2cc(Br)cn2)n1` reads 8.473%; that for `CN(CC(=O)N(CCC#N)c1ccccc1)C1CCc2ccccc21` (centres undefined), 6.676%.
The figure for `Cn1cc(NC(=O)Cn2c(CS(C)(=O)=O)nc3ccccc32)cn1` is -19.06%; for `CCOc1ccc(C(C)Nc2ncnc3c2CCNC3)cc1OCC` (centres undefined) it is 51.31%; for `CCc1nnc2n1CCN(C(=O)CN(C)C1CC1)C2` it is -12.51%.
The result for `CN(C)c1cc(C2CCCN(C(=O)c3noc4c3CCCC4)C2)ccn1` (centres undefined) reads 38.49%; that for `Cc1csc(C(Cc2ccsc2)NC(=O)c2cc(=O)n(C)c(=O)n2C)n1` (centres undefined), -13.69%.
Take `CC(C)C(=O)NCCCNC(=O)Nc1cc(-c2ccccc2)ns1`: the “Percent Effect” value is 30.68%.
The figure for `CCOc1cccc2c1OCC(C(=O)NS(=O)(=O)c1ccc(Cl)cc1)=C2` is 104.6983%; for `O=C(CCn1ccc2ccc(Cl)cc21)NCc1ccc(C(=O)O)cc1` it is 28.36%.
The figure for `COC(=O)c1ccc2c(-c3ccnc(NCCO)n3)c[nH]c2c1` is -4.775%.
The figure for `CN1C(=O)[C@H]2CC[C@@H]1CN(c1ncnc3ccsc13)C2` is 26.9%.
For the compound `CCOc1c(Cl)cccc1NCc1cc(C)on1`, the “Percent Effect” value was 15.54%.
The result for `O=C(Cc1ccccc1O)Nc1ccc(N2CCCC2)nc1` reads -5.098%; that for `CC(C)Nc1nc(N2CCCC2)nc2c1CN(S(C)(=O)=O)CC2`, 12.79%; that for `COc1ccc(CN2CCC3(CCCN(C)C3=O)C2)c(OC)c1C` (centres undefined), 52.12%.
The result for `CSCC[C@@H]1CN2CCC[C@H]2CN1Cc1cn(C)nc1C` reads -32.61%.
Consider `COC(=O)CNC(=O)C1CCN(S(C)(=O)=O)CC1`, for which the “Percent Effect” value is recorded as -1.242%.
Turning to `CCN(CC)c1ccc(NS(=O)(=O)c2cnn(C)c2)cn1`, the “Percent Effect” value is 9.807%.
In the case of `COCCN1CCC(Cc2cnc(-c3ccccc3C(=O)O)cn2)CC1`, the “Percent Effect” value is -34.65%.
In the case of `CN(C)c1nc2n(c(=O)n1)CCN2C(=O)Nc1cccc(Cl)c1`, the “Percent Effect” value is given as -1.647%.
The result for `CCCn1ncc(-c2ccnc(NC3CCSC3)n2)c1C` (centres undefined) reads -4.809%; that for `CC(=O)c1ccc(C(=O)NCc2cccnc2N2CCCC(O)C2)s1` (centres undefined), 26.17%; that for `Cc1csc(N2CCN(C(=O)c3c(C)oc(C)c3C)CC2)n1`, 16.26%.
For the compound `O=C(c1cc[nH]n1)N1CCc2c(nc(N3CCCCC3)[nH]c2=O)C1`, the “Percent Effect” value is listed as 11.2%.
The result for `Cc1cccc(CN(Cc2ccccn2)Cc2ncc(C(C)(C)C)o2)c1` reads 69.04%; that for `O=C(c1cccnc1)N1CCc2[nH]nc(Nc3ccccc3)c2C1`, 46.76%.
With `CCc1noc(CNc2ccc(C(=O)N3CCCC3)cc2C)n1`, the “Percent Effect” value was -69.23%.
The result for `NC(=O)c1ccc(C(=O)N(Cc2ccc(O)cc2)CC2CC2)cc1` reads -5.401%; that for `Cn1ncc2c1NC(=O)CC2c1ccccc1Cl` (centres undefined), -9.252%.
The figure for `Cc1ncc2c(n1)CN(Cc1nc(-c3cccs3)no1)CC2` is -6.861%.
Consider `CN1CCN(C(=O)CCn2ncc3ccccc32)CC(C(N)=O)C1` (centres undefined), for which the “Percent Effect” value is listed as 40.84%.
The result for `CC(=O)N1CCCN(C(=O)NCCNc2cnccn2)CC1` reads 8.364%; that for `CCc1nc(CNc2nc3c(s2)c(C)nn3C)cs1`, 82.51%.
The result for `CC(=O)N1CC[C@@H]2O[C@@H](COCC(=O)N3CCCC3)CC[C@@H]21` reads -45.3%.
The result for `Cc1cc(C)n(CC2CN(CCC(=O)NC3CCCCC3)CCO2)n1` (centres undefined) reads -4.136%.
In the case of `CC(C)(C)n1ncc2c(=O)[nH]c(N3CCN(CC(F)F)CC3)nc21`, the “Percent Effect” value amounted to 62.42%.
The figure for `CS(=O)(=O)NCc1ncn2c1CN(C(=O)C1CCCO1)CCC2` (centres undefined) is 5.323%; for `Cc1cccc(NC2CCN(C(=O)Nc3cccc4[nH]ccc34)CC2)n1` it is 103.5%.
As to `Cc1c(CN2CCOCC2)c(O)n(CCc2ccccc2)c(=O)c1C#N`, the “Percent Effect” value came to 66.79%.
`CC(C)(O)C1CCCN(C(=O)Nc2nc(-c3ccccc3)ns2)C1` (centres undefined): the “Percent Effect” value is listed as 24.52%.
Turning to `Cc1cnn(CCNCc2csc(COc3ccccc3)n2)c1`, the “Percent Effect” value is 79.25%.
The result for `Cc1nc2c(c(NCc3nc4ccccc4s3)n1)CCNCC2` reads 90.34%; that for `CCCC(=O)N(CCCN1CCOCC1)c1nc2c(C)ccc(Cl)c2s1.Cl`, 110.2%; that for `CN(C)[C@@H]1CN(Cc2ccc(O)cc2)C[C@H]1c1cn(C)c2ccccc12.Cl`, -25.68%.
The figure for `O=C(c1cnc(-c2cccs2)s1)N1CCCC(n2ccnc2)C1` (centres undefined) is 6.926%.
With `O=C(CNc1ccc(OC2CCOC2)cc1)NCc1cccs1` (centres undefined), the “Percent Effect” value is reported as 8.02%.
With `CC(=O)Nc1ccc(F)c(S(=O)(=O)NC(C)(C)C)c1`, the “Percent Effect” value is given as 40.62%.
Turning to `Cc1cnn(CC2CN(CCc3ccccn3)CCO2)c1` (centres undefined), the “Percent Effect” value was determined as -8.826%.
As for `CN1CCCC(c2cccc(-c3ccccc3F)n2)C1` (centres undefined), the “Percent Effect” value was found to be 55.32%.
The result for `O=C(NCCC(=O)N1CCCC1)c1ccc(SCc2cccnc2)cc1` reads 35.93%; that for `COCC(=O)N1CCCC(c2cc(C(F)F)n3ncnc3n2)C1.Cl` (centres undefined), -7.323%; that for `O=C(C1CCN(c2ccnc3ccc(Br)cc23)CC1)N1CCOCC1`, -18.98%.
The figure for `COc1ccc(N(c2ccc(OC)cc2)c2ccc(C(=O)O)s2)cc1` is 27.51%; for `Cc1nn(CCO)c(C)c1CNC1CCCCc2ccccc21` (centres undefined) it is 11.7%; for `Cc1cnn(CC2CN(c3cnc4ccccc4n3)CCO2)c1` (centres undefined) it is 106.1%.
With `Cn1cc(S(=O)(=O)Nc2c(F)cccc2N2CCCC2)cn1`, the “Percent Effect” value is -1.726%.
The figure for `COC(=O)N1CCN2C[C@H](CO)[C@@H](c3ccccc3)[C@H]2C1` is 9.303%; for `Cc1ccc(F)cc1S(=O)(=O)Nc1cnc(N2CCCC2)nc1` it is 13.98%; for `CC(C)C(=O)NCCc1cc2nc(-c3ccncc3)ccn2n1` it is -48.83%.
The result for `O=C(CC(SC1CCCCC1)C(=O)O)c1ccc(Br)cc1` (centres undefined) reads 52.8%.
The result for `Cc1nc(NCCc2ccccc2)cc(C(=O)N2CCCCC2)n1` reads -12.22%; that for `CN(C)C1COC2(CCN(Cc3ccncc3)CC2)C1` (centres undefined), 9.126%; that for `CCc1nnc2n1CCN(Cc1nnc(-c3occc3C)o1)C2`, -3.481%.
Turning to `CCCOc1ccccc1CCCNc1ncnc2oc(C)nc12`, the “Percent Effect” value is recorded as 30.24%.
The figure for `Cc1nccc(-c2cccc(NCC(=O)N3CCNC(=O)C3)c2)n1` is 4.567%; for `CN(C)c1ccc(C(=O)NCCCc2ccccn2)cn1` it is -1.76%.
The result for `Cc1ccc(-c2nnc(CN3CCn4c(nnc4C4CC4)C3)o2)cc1` reads 2.899%; that for `CC(=O)c1ccc(Nc2nc(N)nc3c2nc(C)n3C)cc1`, 11.87%.
Regarding `CS(=O)(=O)CCn1ccc(NC(=O)Cc2ccccc2F)n1`, the “Percent Effect” value is 11.43%.
The result for `CC(OCC1CC1)C(=O)N1CCCN(Cc2nccn2C(C)C)CC1` (centres undefined) reads 14.16%.
The figure for `CCC(CO)NCc1ccc(-c2ccc(F)cc2)o1.Cl` (centres undefined) is 35.55%; for `Cn1ncc2c(N3CCS(=O)(=O)CC3)nc(C3CCCC3)nc21` it is -13.36%.
The result for `CCOc1cccc(COC(=O)c2cc(C)on2)n1` reads 56.01%.
Take `Cc1cc2c(=O)n(CCOCCO)cnc2s1`: the “Percent Effect” value was 14.22%.
Take `OC1CN(c2nc3c(C(F)(F)F)cccc3s2)C1`: the “Percent Effect” value is on record as -37.29%.
As for `CSCC[C@H](NC(=O)CCn1ccc2c(Cl)cccc21)C(=O)O`, the “Percent Effect” value is recorded as 15.96%.
In the case of `NC(=O)C1(CCCc2ccccn2)CCCN(Cc2ncc[nH]2)C1` (centres undefined), the “Percent Effect” value was determined as -6.495%.
The figure for `CCOC(=O)CN1CC(c2nc(-c3ccsc3)no2)C1.O=C(O)C(=O)O` is 51.67%; for `O=C(O)C(F)(F)F.O=C(O)C(F)(F)F.c1coc(CN2C[C@@H]3CCCO[C@@H]3[C@H](N3CCCC3)C2)c1` it is -1.356%; for `Cc1cc(C)nc(Nc2nccnc2C2CCCN(C(CO)CO)C2)n1` (centres undefined) it is 36.66%.
As to `CN(Cc1c(F)cccc1Cl)C(=O)Cn1cnc(C#N)n1`, the “Percent Effect” value stood at 14.48%.
For `N#Cc1nccnc1N1CCC(Cc2ccccc2)C1` (centres undefined), the “Percent Effect” value is 17.71%.
In the case of `O=C(NCC1CC1)C1CCC2(CCN(C(=O)c3ccoc3)CC2)O1` (centres undefined), the “Percent Effect” value was -8.481%.
The result for `COCC(O)CN1CCC(=O)N(CC=C(C)C)Cc2ccccc21` (centres undefined) reads -1.382%.
The result for `Cc1cc(NC(=O)c2ccc(C)c(F)c2)[nH]n1` reads 32.04%; that for `Cc1nc(-c2ccncc2)ncc1C(C)NC(=O)CN1CCOC1=O` (centres undefined), -51.46%; that for `CS(=O)(=O)N1CCO[C@@H]2CN(C(=O)C3CC(F)(F)C3)C[C@@H]2C1`, -22.45%.
The figure for `Cc1nc(C)n(CC2CCCN(CCOc3ccccc3F)C2)n1` (centres undefined) is -21.82%.
Regarding `Cc1nc(C(=O)Nc2cccnc2)c(C(C)C)s1`, the “Percent Effect” value worked out at 51.63%.
The result for `CCOCC(=O)N1CCCn2c(CN3CCOCC3)nnc2C1` reads 18.04%; that for `Cc1c[nH]c(C2COCCN2C(=O)c2ccc(=O)[nH]n2)n1` (centres undefined), 0.9699%.
The figure for `Clc1cnc(NCc2ccccc2N2CCOCC2)nc1` is 11.26%; for `CC1CCCCN1C(=O)COc1nc(Cc2ccc(F)cc2)no1` (centres undefined) it is -36.23%; for `CCCc1cncnc1N1CCC(NCc2cc3ccccc3[nH]2)CC1` it is 109.8%.
The result for `Cc1cnc(N2CCCn3c(nnc3CN(C)C(C)C)C2)nc1.O=C(O)C(F)(F)F` reads 8.261%; that for `COc1cc2ncn(Cc3ncc[nH]3)c(=O)c2cc1OC`, 6.69%.
